# According to PubChem BioAssay AID1508601 (ICCB-Longwood Screening Facility, Harvard Medical School, 2020):
# “And” between values parts separate entries of the source, which are not always exact repeats. Equal values may be shown once. Out of some 5,700 compounds screened, about 85 (1%) were called active. No stated cut-off is given here; in the data, active means p53-positive nuclei above about 36% (passing the limit was not always enough); inactive means the rest. The entries come from a sample that favours actives as a whole.
# Key:
# [1] = p53 stabilisation in HPV-positive human cells, imaging, p53-positive nuclei imaging, 24 h, 48 h (AID 1508601); conditions: 24/48 h
# [2] = target: Cellular tumor antigen p53 (Homo sapiens) (UniProt P04637); test: as above; conditions: 24/48 h, stronger effect = higher value
# Cellular tumor antigen p53 (Homo sapiens), sequence (P04637 whole entry, looked up): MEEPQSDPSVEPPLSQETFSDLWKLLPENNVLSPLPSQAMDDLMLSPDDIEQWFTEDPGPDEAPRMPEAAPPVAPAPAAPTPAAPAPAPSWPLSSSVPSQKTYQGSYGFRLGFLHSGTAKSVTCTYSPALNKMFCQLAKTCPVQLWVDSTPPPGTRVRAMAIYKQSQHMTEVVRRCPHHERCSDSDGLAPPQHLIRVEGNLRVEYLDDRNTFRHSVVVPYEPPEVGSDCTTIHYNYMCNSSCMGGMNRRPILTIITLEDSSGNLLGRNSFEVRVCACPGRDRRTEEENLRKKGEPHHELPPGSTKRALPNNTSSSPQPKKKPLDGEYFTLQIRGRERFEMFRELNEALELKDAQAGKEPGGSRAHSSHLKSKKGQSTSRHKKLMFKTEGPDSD
# [3] = measured here: cell number at 24 h, Library stock concentration: 3.33 mM
# [4] = measured here: cell number at 48 h, Library stock concentration: 3.33 mM
# [5] = Library stock concentration: 3.33 mM
# [6] = measured here: p53 positive nuclei at 24 h, Library stock concentration: 3.33 mM
# [7] = measured here: cell number at 24 h, concentration not given here
# [8] = measured here: cell number at 48 h, concentration not given here
# [9] = measured here: p53 positive nuclei at 24 h, concentration not given here
# [10] = measured here: cell number at 24 h, Library stock concentration: 80 uM
# [11] = measured here: cell number at 24 h, Library stock concentration: 400 uM
# [12] = measured here: cell number at 24 h, Library stock concentration: 2 mM
# [13] = measured here: cell number at 24 h, Library stock concentration: 10 mM
# [14] = measured here: cell number at 48 h, Library stock concentration: 80 uM
# [15] = measured here: cell number at 48 h, Library stock concentration: 400 uM
# [16] = measured here: cell number at 48 h, Library stock concentration: 2 mM
# [17] = measured here: cell number at 48 h, Library stock concentration: 10 mM
# [18] = Library stock concentration: 80 uM
# [19] = Library stock concentration: 400 uM
# [20] = Library stock concentration: 2 mM
# [21] = Library stock concentration: 10 mM
# [22] = measured here: p53 positive nuclei at 24 h, Library stock concentration: 80 uM
# [23] = measured here: p53 positive nuclei at 24 h, Library stock concentration: 400 uM
# [24] = measured here: p53 positive nuclei at 24 h, Library stock concentration: 2 mM
# [25] = measured here: p53 positive nuclei at 24 h, Library stock concentration: 10 mM
smiles,measurement,setting,value
CCc1cc2c(cc1CC)CC(NCC(O)c1ccc(O)c3[nH]c(=O)ccc13)C2 (centres undefined),"nuclei count, normalised",[1]; [3],112%
same,"nuclei count, normalised",[1]; [4],110%
same,"p53-positive nuclei, normalised",[2]; [5],-0.298% (inactive)
same,"p53-positive nuclei, normalised",[2]; [6],-0.54%
CCCCC[C@H](O)/C=C/[C@H]1[C@H](O)CC(=O)[C@@H]1C/C=C\CCCC(=O)OC,"nuclei count, normalised",[1]; [7],111%
same,"nuclei count, normalised",[1]; [8],106%
same,"p53-positive nuclei, normalised",[2]; concentration not given here,-0.0657% (inactive)
same,"p53-positive nuclei, normalised",[2]; [9],0.249%
CCC(CC)(NC(=O)C(C)C)C(=O)NC(CCCN=C(N)N)C(=O)NC1(C(=O)NC(c2ccc(F)cc2)c2ccc(F)cc2)CCCC1 (centres undefined),"nuclei count, normalised",[1]; [3],107%
same,"nuclei count, normalised",[1]; [4],102%
same,"p53-positive nuclei, normalised",[2]; [5],-0.0557% (inactive)
same,"p53-positive nuclei, normalised",[2]; [6],-0.115%
c1ccc(-c2nc3c(cnn3C3CCCCC3)[nH]2)c(Cn2cccn2)c1,"nuclei count, normalised",[1]; [7],106%
same,"nuclei count, normalised",[1]; [8],110%
same,"p53-positive nuclei, normalised",[2]; concentration not given here,-0.0852% (inactive)
same,"p53-positive nuclei, normalised",[2]; [9],0.144%
CN(C)c1ccc(C(=O)NCCCCCC(=O)NO)cc1,"nuclei count, normalised",[1]; [7],110%
same,"nuclei count, normalised",[1]; [8],106%
same,"p53-positive nuclei, normalised",[2]; concentration not given here,0.149% (inactive)
same,"p53-positive nuclei, normalised",[2]; [9],0.257%
CC(C=CC(=O)NO)=CC(C)C(=O)c1ccc(N(C)C)cc1 (centres undefined),"nuclei count, normalised",[1]; [3],35.3%
same,"nuclei count, normalised",[1]; [4],21.2%
same,"p53-positive nuclei, normalised",[2]; [5],88.9% (active)
same,"p53-positive nuclei, normalised",[2]; [6],74.9%
CN(C)c1ccc(C(=O)NCCCCCCC(=O)NO)cc1,"nuclei count, normalised",[1]; [3],54.1%
same,"nuclei count, normalised",[1]; [7],116%
same,"nuclei count, normalised",[1]; [4],44.8%
same,"nuclei count, normalised",[1]; [8],100%
same,"p53-positive nuclei, normalised",[2]; [5],25% (inactive)
same,"p53-positive nuclei, normalised",[2]; concentration not given here,0.296% (inactive)
same,"p53-positive nuclei, normalised",[2]; [6],45%
same,"p53-positive nuclei, normalised",[2]; [9],0.159%
CC(/C=C/C(=O)NO)=C\[C@@H](C)C(=O)c1ccc(N(C)C)cc1,"nuclei count, normalised",[1]; [7],53.4%
same,"nuclei count, normalised",[1]; [8],27.6%
same,"p53-positive nuclei, normalised",[2]; concentration not given here,55.3% (active)
same,"p53-positive nuclei, normalised",[2]; [9],61.3%
COC(=O)c1c(NC(=O)CC2SC(=N)NC2=O)sc(C)c1C (centres undefined),"nuclei count, normalised",[1]; [10],98.4%
same,"nuclei count, normalised",[1]; [11],104%
same,"nuclei count, normalised",[1]; [12],101%
same,"nuclei count, normalised",[1]; [13],101%
same,"nuclei count, normalised",[1]; [14],108%
same,"nuclei count, normalised",[1]; [15],108%
same,"nuclei count, normalised",[1]; [16],106%
same,"nuclei count, normalised",[1]; [17],99.8%
same,"p53-positive nuclei, normalised",[2]; [18],-0.137% (inactive)
same,"p53-positive nuclei, normalised",[2]; [19],-0.126% (inactive)
same,"p53-positive nuclei, normalised",[2]; [20],-0.195% (inactive)
same,"p53-positive nuclei, normalised",[2]; [21],-0.114% (inactive)
same,"p53-positive nuclei, normalised",[2]; [22],-0.000422%
same,"p53-positive nuclei, normalised",[2]; [23],-0.116%
same,"p53-positive nuclei, normalised",[2]; [24],-0.00728%
same,"p53-positive nuclei, normalised",[2]; [25],-0.004%
C[C@]1(C(=O)Nc2ccc(F)nc2)CCCN1c1nc(Nc2cc(C3CC3)[nH]n2)c2cccn2n1,"nuclei count, normalised",[1]; [3],46.1%
same,"nuclei count, normalised",[1]; [4],30.3%
same,"p53-positive nuclei, normalised",[2]; [5],-0.488% (inactive)
same,"p53-positive nuclei, normalised",[2]; [6],-0.0691%
CN1CCN(c2ccc(Nc3c4ccccc4nc4ccccc34)cc2)CC1,"nuclei count, normalised","[1]; measured here: cell number at 24 h, Library stock concentration: 46 uM",95.9%
same,"nuclei count, normalised",[1]; [10],110%
same,"nuclei count, normalised","[1]; measured here: cell number at 24 h, Library stock concentration: 278 uM",90.1%
same,"nuclei count, normalised",[1]; [11],95.8%
same,"nuclei count, normalised","[1]; measured here: cell number at 24 h, Library stock concentration: 1.67 mM",79.3%
same,"nuclei count, normalised",[1]; [12],52.3%
same,"nuclei count, normalised",[1]; [13],32.6% and 36.6%
same,"nuclei count, normalised","[1]; measured here: cell number at 48 h, Library stock concentration: 46 uM",96.2%
same,"nuclei count, normalised",[1]; [14],109%
same,"nuclei count, normalised","[1]; measured here: cell number at 48 h, Library stock concentration: 278 uM",93.5%
same,"nuclei count, normalised",[1]; [15],103%
same,"nuclei count, normalised","[1]; measured here: cell number at 48 h, Library stock concentration: 1.67 mM",81%
same,"nuclei count, normalised",[1]; [16],48.7%
same,"nuclei count, normalised",[1]; [17],18.8% and 22%
same,"p53-positive nuclei, normalised",[2]; Library stock concentration: 46 uM,-0.136% (inactive)
same,"p53-positive nuclei, normalised",[2]; [18],-0.131% (inactive)
same,"p53-positive nuclei, normalised",[2]; Library stock concentration: 278 uM,-0.255% (inactive)
same,"p53-positive nuclei, normalised",[2]; [19],-0.231% (inactive)
same,"p53-positive nuclei, normalised",[2]; Library stock concentration: 1.67 mM,-0.00204% (inactive)
same,"p53-positive nuclei, normalised",[2]; [20],5.16% (inactive)
same,"p53-positive nuclei, normalised",[2]; [21],53.2% (active) and 55.4% (active)
same,"p53-positive nuclei, normalised","[2]; measured here: p53 positive nuclei at 24 h, Library stock concentration: 46 uM",-0.145%
same,"p53-positive nuclei, normalised",[2]; [22],-0.0662%
same,"p53-positive nuclei, normalised","[2]; measured here: p53 positive nuclei at 24 h, Library stock concentration: 278 uM",-0.137%
same,"p53-positive nuclei, normalised",[2]; [23],-0.059%
same,"p53-positive nuclei, normalised","[2]; measured here: p53 positive nuclei at 24 h, Library stock concentration: 1.67 mM",0.126%
same,"p53-positive nuclei, normalised",[2]; [24],13.1%
same,"p53-positive nuclei, normalised",[2]; [25],88.3% and 79.2%
